Experiment [1] can be described thus: Nuclear factor erythroid 2-related factor 2/antioxidant responsive element (Nrf2/ARE) small molecule agonists: luciferase reporter gene qHTS assay in human keratinocytes (AID 1919969). Note: nearly all actives have a fitted effect of over 35% in size. Note: potency is the fitted concentration of half-maximal effect.
Experiment [2] deals with Gonadotropin-releasing hormone receptor (Homo sapiens) (UniProt P30968). Kind of experiment: Human gonadotropin-releasing hormone receptor (GnRHR) small molecule agonists, calcium flux assay in GnRHR-HEK293 cells (AID 1920063). Note: nearly all actives have a fitted effect of over 35% in size. A digest of the protocol: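 Cells: HEK293 stably expressing human GnRHR. Steps: overnight (18 h) culture, 1 h calcium dye loading at 37 C, compound addition, kinetic fluorescence read at 480/540 nm. Each compound tested at 15 concentrations in triplicate.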

Experiment [3] can be described thus: G protein-coupled receptor (GPCR) small molecule agonists, calcium flux assay: HEK293 wild type cell line counter screen (AID 1920065). A digest of the protocol: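 Counter-screen of the Tox21 10K library for non-specific calcium release: dye-loaded cells received compounds in DMSO and were monitored by kinetic fluorescence (480/540 nm, 3 min). Fifteen concentrations, run in triplicate.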
On the technique in general: Calcium flux is commonly read through the fluorescence of an indicator in the cells.

Experiment [4] in a line: p53 small molecule agonists, cell-based qHTS assay with human liver microsomes (AID 1963577). A digest of the protocol: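 Cells carrying a p53-responsive bla reporter were rested 5 h (37 C, 5% CO2) before compound transfer. Human liver microsomes plus NADPH, 0.5 mg/mL final apiece, supplied metabolism during the 16 h 37 C exposure.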
Background: In qHTS, concentration-response curves come from the screen itself.

Experiment [5] can be described thus: p53 small molecule agonists, cell-based qHTS assay with rat liver microsomes (AID 1963578). A digest of the protocol: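 Fluorescence from a beta-lactamase reporter under a p53 response element was measured after cells had been incubated 16 h at 37 C with test compound and rat liver microsomes plus NADPH (0.5 mg/mL final each).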
Experiment [6] in a line: p53 small molecule agonists, cell-based qHTS assay with rat liver microsomes: qHTS cell viability counter screen (AID 1963580). Note: nearly all actives have a fitted effect of over 45% in size. A digest of the protocol: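 p53RE-bla HCT-116 cells (4,000/well) rested 5 h at 37 C, then given Tox21 compounds in DMSO with rat liver microsomes (0.5 mg/mL final) plus NADPH (0.5 mg/mL final) for 16 h at 37 C. Viability read by CellTiter-Glo luminescence after 30 min at room temperature.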

Experiment [7] can be described thus: p53 small molecule agonists, cell-based qHTS assay: qHTS cell viability counter screen (AID 1963581). Note: nearly all actives have a fitted effect of over 45% in size. A digest of the protocol:
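Cells: HCT-116 with p53 response element-driven beta-lactamase. Treatment: 16 h, 37 C, compounds in DMSO. Read: CellTiter-Glo luminescence after 30 min RT.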

A short description of experiment [8]: p53 small molecule agonists, cell-based qHTS assay (AID 1963582; active = well fitted activation curve with a large enough effect in the signal ratio in the repeat runs, not every such curve was filed as active; the % refers to the signal ratio). A digest of the protocol: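 Quantitative HTS in p53RE-bla cells: after a 5 h settling period, compounds delivered in DMSO were left on cells for 16 h at 37 C, and reporter induction was measured as fluorescence following 2 h substrate loading.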
Experiment [9] has as its target 5-hydroxytryptamine receptor 2A (Homo sapiens) (UniProt P28223). Kind of experiment: 5-hydroxytryptamine receptor 2A (HTR2A) small molecule antagonists, cell-based qHTS assay (AID 1963586). Note: nearly all actives have a fitted effect of over 45% in size. Note: potency is the fitted concentration of half-maximal effect. A digest of the protocol:
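Antagonist-mode intracellular calcium assay: DOI (4 nM) added after 5 min compound pre-incubation at room temperature to dye-loaded HTR2A-CHO cells. Fluorescence followed for 3 min, sampled every second.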

For experiment [10] the target is unchanged. In words: 5-hydroxytryptamine receptor 2A (HTR2A) small molecule agonists, cell-based qHTS assay (AID 1963587). Note: nearly all actives have a fitted effect of over 30% in size. Note: potency is the fitted concentration of half-maximal effect. A digest of the protocol: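 HTR2A-CHO cells, plated 18 h at 37 C/5% CO2, dye-loaded 1 h at 37 C; compounds in DMSO added by pin tool (agonist mode). Intracellular calcium flux read as kinetic fluorescence on FDSS over 2 min at 1 s intervals.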

Experiment [11] addresses Muscarinic acetylcholine receptor M1 (Homo sapiens) (UniProt P11229). In words: Cholinergic receptor muscarinic 1 (CHRM1) small molecule antagonists, cell-based qHTS assay (AID 1963588). Note: nearly all actives have a fitted effect of over 40% in size. A digest of the protocol: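 CHRM1-CHO calcium-flux assay, antagonist mode. Cells were seeded 18 h, dye-loaded 1 h at 37 C and given compound for 5 min at RT, then acetylcholine was added at 50nM. FDSS fluorescence was read 3 min; 15 concentrations, three runs.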

Experiment [12] shares this target. In words: Cholinergic receptor muscarinic 1 (CHRM1) small molecule agonists, cell-based qHTS assay (AID 1963589). Note: nearly all actives have a fitted effect of over 35% in size. A digest of the protocol:
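Agonist-mode qHTS in CHO cells stably carrying human muscarinic M1. Intracellular calcium is tracked by fluorescence every second after compound transfer; each compound runs at 15 concentrations in three independent runs.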

Experiment [13] in a line: cAMP Responsive Elements (CRE) small molecule agonists, cell-based qHTS assay (AID 1963590). A digest of the protocol: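 Agonist mode qHTS in CRE-bla HEK 293T cells: compounds dosed from DMSO for 3 h at 37 C/5% CO2, followed by LiveBLAzer B/G FRET substrate for 2 h at room temperature.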
Experiment [14] is described as follows: cAMP Responsive Elements (CRE) small molecule antagonists, cell-based qHTS assay (AID 1963591; active = well fitted inhibition curve with a large enough effect in the signal ratio in the repeat runs, not every such curve was filed as active; the % refers to the signal ratio; note: potency is the fitted concentration of half-maximal effect). A digest of the protocol: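 Antagonist mode: test compounds are co-incubated with the adenylyl cyclase activator NKH477 (0.25 uM final) on CRE-bla HEK293T cells for 3 h at 37 °C, followed by LiveBLAzer substrate loading.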
Experiment [15] deals with Beta-2 adrenergic receptor (Homo sapiens) (UniProt P07550). Kind of experiment: Adrenergic beta2 receptor (ADRB2) small molecule antagonists, cell-based qHTS assay (AID 1963592). Note: nearly all actives have a fitted effect of over 50% in size. Note: potency is the fitted concentration of half-maximal effect. A digest of the protocol: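 Cells (CHO, stable ADRB2 overexpression) incubated 18-20hr at 37C; compounds added from DMSO; agonist mix (1nM isoproterenol, 100uM IBMX, 25uM Ro-20-1724) added; 0.5hr RT; d2-cAMP and anti-cAMP-cryptate added; 1hr RT; 665/615 nm read.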

Experiment [16] concerns the target D(2) dopamine receptor (Homo sapiens) (UniProt P14416). In words: Dopamine D2 receptor (DRD2) small molecule antagonists, cell-based qHTS assay (AID 1963595; active = well fitted inhibition curve with a large enough effect in the signal ratio in the repeat runs, with a control signal flat; the % refers to the signal ratio). A digest of the protocol:
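Antagonist mode in DRD2-HEK293 cells: after compound addition with 0.1 mM Ro20-1724, cells received quinpirole (12 nM) and NKH477 (200 nM) for 30 min at room temperature; HTRF cAMP read after 1 h detection.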

Experiment [17] has as its target KiSS-1 receptor (Homo sapiens) (UniProt Q969F8). In words: Human kisspeptin (KISS1R) small molecule agonists, calcium flux assay in KISS1R-HEK293 cells (AID 1920064; active = well fitted activation curve with a large enough effect in the repeat runs). A digest of the protocol: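 Cells plated and incubated 18 h; dye added, 1 h at 37 C; compounds in DMSO pinned in; signal read at 480/540 nm every second for 3 min. Each compound tested at 15 concentrations in triplicate.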

Experiment [18] in a line: p53 small molecule agonists, cell-based qHTS assay with human liver microsomes: qHTS cell viability counter screen (AID 1963579). Note: nearly all actives have a fitted effect of over 45% in size. A digest of the protocol:
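Seed p53RE-bla cells at 4,000 per well; incubate 5 h at 37 C; add compound, human liver microsomes and NADPH; incubate 16 h at 37 C; add CellTiter-Glo; after 30 min at room temperature, read luminescence.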

In experiment [19] the target is Beta-2 adrenergic receptor (Homo sapiens) (UniProt P07550). Kind of experiment: Adrenergic beta2 receptor (ADRB2) small molecule agonists, cell-based qHTS assay (AID 1963593).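 Note: CHO cells stably overexpressing human ADRB2.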 A digest of the protocol: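 CHO cells stably over-expressing ADRB2 were plated overnight at 37C, then dosed with compounds plus a stimulation mix containing 100uM IBMX and 25uM Ro-20-1724 for 0.5hr at room temperature. cAMP was measured by HTRF competition, 1hr.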

Experiment [20] deals with D(2) dopamine receptor (Homo sapiens) (UniProt P14416). In words: Dopamine D2 receptor (DRD2) small molecule agonists, cell-based qHTS assay (AID 1963594). Note: nearly all actives have a fitted effect of over 35% in size. A digest of the protocol:
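HEK293 cells stably expressing DRD2 were cultured 24 h at 37 C, then given Ro20-1724 (0.1 mM final) and compounds for 10 min at room temperature. NKH477 (200nM) was then added for 30 min. cAMP was read by HTRF.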

“And” between values parts separate entries of the source, which are not always exact repeats. Identical values can stand only once. Results filed as inconclusive are left out. The source made the active and inactive calls. Unless noted, calls come from the whole dose curve.

Sequence of 5-hydroxytryptamine receptor 2A (Homo sapiens) (P28223 whole entry, looked up): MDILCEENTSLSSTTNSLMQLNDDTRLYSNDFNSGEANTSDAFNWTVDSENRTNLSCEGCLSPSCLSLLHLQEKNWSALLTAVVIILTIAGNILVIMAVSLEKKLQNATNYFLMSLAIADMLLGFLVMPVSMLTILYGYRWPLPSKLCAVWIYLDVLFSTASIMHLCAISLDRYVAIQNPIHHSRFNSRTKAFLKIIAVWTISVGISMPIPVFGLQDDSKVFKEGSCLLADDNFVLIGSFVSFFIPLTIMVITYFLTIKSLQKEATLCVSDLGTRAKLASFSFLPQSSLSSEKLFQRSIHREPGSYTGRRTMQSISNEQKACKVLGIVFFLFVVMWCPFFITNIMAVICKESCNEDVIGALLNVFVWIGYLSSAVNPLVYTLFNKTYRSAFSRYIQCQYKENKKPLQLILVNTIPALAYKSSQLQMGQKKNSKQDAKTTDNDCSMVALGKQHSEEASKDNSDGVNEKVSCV
Sequence of D(2) dopamine receptor (Homo sapiens) (P14416 whole entry, looked up): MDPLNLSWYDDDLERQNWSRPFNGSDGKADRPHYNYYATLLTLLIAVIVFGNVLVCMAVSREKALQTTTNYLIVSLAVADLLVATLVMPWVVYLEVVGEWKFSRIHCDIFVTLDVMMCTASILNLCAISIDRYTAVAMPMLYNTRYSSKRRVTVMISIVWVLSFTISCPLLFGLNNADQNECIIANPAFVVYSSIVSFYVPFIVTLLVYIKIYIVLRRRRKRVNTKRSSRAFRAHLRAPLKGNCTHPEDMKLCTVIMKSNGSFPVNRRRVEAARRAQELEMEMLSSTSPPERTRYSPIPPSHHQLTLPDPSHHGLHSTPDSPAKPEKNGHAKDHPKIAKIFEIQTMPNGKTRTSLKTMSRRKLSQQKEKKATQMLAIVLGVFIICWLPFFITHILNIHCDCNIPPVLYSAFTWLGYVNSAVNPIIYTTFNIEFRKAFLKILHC
Sequence of Gonadotropin-releasing hormone receptor (Homo sapiens) (P30968 whole entry, looked up): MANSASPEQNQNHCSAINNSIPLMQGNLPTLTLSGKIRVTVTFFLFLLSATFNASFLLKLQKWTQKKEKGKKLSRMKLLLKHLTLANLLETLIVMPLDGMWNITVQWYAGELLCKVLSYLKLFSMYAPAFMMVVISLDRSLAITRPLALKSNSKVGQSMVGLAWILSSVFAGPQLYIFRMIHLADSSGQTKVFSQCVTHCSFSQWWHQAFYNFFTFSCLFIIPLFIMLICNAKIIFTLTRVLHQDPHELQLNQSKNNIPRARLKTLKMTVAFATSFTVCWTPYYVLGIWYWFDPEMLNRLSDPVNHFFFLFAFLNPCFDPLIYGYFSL
Sequence of Muscarinic acetylcholine receptor M1 (Homo sapiens) (P11229 whole entry, looked up): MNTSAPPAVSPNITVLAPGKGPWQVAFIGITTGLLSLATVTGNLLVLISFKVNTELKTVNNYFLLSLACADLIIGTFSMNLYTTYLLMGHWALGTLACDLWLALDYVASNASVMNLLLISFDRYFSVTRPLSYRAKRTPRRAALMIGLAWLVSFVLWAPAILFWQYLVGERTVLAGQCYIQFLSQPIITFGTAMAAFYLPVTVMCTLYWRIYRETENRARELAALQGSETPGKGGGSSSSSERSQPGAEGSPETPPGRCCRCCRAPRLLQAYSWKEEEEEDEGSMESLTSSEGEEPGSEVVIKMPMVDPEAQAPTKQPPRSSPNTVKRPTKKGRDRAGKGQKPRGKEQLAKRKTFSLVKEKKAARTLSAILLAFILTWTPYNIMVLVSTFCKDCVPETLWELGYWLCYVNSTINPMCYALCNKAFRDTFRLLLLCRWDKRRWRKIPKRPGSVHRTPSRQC
Sequence of Beta-2 adrenergic receptor (Homo sapiens) (P07550 whole entry, looked up): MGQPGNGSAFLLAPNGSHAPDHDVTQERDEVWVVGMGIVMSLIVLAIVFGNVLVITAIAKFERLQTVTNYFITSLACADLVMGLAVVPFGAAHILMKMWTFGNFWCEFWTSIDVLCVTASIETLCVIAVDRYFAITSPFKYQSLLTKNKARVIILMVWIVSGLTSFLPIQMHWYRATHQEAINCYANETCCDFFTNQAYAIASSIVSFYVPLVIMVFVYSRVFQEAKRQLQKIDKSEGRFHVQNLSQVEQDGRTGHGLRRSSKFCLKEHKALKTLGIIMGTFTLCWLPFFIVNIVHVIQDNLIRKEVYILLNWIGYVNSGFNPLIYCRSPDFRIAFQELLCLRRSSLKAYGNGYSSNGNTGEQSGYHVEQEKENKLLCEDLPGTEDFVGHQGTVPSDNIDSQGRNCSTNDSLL
Sequence of KiSS-1 receptor (Homo sapiens) (Q969F8 whole entry, looked up): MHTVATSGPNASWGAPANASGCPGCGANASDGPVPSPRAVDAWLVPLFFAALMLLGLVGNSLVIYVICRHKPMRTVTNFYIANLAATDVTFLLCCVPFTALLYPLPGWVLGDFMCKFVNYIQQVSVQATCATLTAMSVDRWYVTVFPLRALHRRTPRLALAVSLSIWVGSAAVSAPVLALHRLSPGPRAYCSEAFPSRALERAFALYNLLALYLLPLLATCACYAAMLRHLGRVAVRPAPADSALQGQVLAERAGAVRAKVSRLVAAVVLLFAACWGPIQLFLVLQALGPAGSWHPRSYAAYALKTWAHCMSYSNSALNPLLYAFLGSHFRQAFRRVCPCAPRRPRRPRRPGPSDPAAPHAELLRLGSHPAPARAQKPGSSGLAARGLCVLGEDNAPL

Consider `COc1ccccc1N1CCNCC1`, for which the Potency result in experiment [1], in experiment [2], in experiment [3], in experiment [4], in experiment [5] and in experiment [6] was “inactive” throughout. Besides, the Potency entry in [7], in experiment [8], in [11], in [12], in [13] and in experiment [14] was “inactive” each time. Moreover, the Potency result in experiment [16] was “inactive”. Besides, the Potency is 0.729 µM (active) in [9], 1.69 µM (active) in experiment [10] and 13.3 µM (active) in experiment [15].

On to `CCC(C)(C)O`, for which the Potency result in [1], in [2], in [17], in experiment [3], in experiment [18] and in experiment [9] was “inactive” each time. Moreover, the Potency result in experiment [10], in experiment [11], in [12], in experiment [13], in experiment [14] and in [15] was “inactive” each time. For the same compound, the Potency entry in [19], in experiment [20] and in experiment [16] was “inactive” each time.

For `O=C(Nc1ccccc1)Nc1ccnc(Cl)c1`, the Potency result in experiment [1], in experiment [2], in experiment [17], in experiment [5], in [18] and in experiment [6] was “inactive” throughout. Besides, the Potency result in experiment [10], in [11], in experiment [12], in experiment [20] and in [16] was “inactive” in each case.

As for `COC(=O)N(OC)c1ccccc1COc1ccn(-c2ccc(Cl)cc2)n1`, the Potency entry in experiment [1], in [2], in [17], in experiment [3], in experiment [18] and in experiment [6] was “inactive” in each case. Also, the Potency entry in experiment [9], in [10], in experiment [12], in experiment [13], in experiment [15] and in experiment [19] was “inactive” throughout. Also, the Potency entry in experiment [20] and in [16] was “inactive” throughout. Moreover, in experiment [14], the Potency is 61.1 µM (active).

For the compound `CC(C)=CC1C(C(=O)OCc2coc(Cc3ccccc3)c2)C1(C)C` (centres undefined), the Potency in [1] is 61.2 µM (active) and 61.1 µM (active). The Potency result in [2], in experiment [17], in [3], in [18], in experiment [6] and in experiment [7] was “inactive” each time. Further, the Potency result in experiment [9], in experiment [10], in [12], in experiment [13], in [14] and in [15] was “inactive” in each case. In addition, the Potency entry in experiment [20] and in experiment [16] was “inactive” each time.

As to `Nc1cc2c3c(c1)C(c1ccccc1)=N[C@@H](NC(=O)c1cccnc1)C(=O)N3CC2`, the Potency entry in experiment [1], in experiment [2], in [17], in experiment [3], in [18] and in experiment [6] was “inactive” each time. Also, the Potency entry in experiment [7], in experiment [9], in experiment [10], in experiment [11], in experiment [12] and in experiment [13] was “inactive” throughout. Further, the Potency entry in [15], in experiment [19], in experiment [20] and in experiment [16] was “inactive” throughout.

For the compound `CNC(=O)Oc1cccc(N=CN(C)C)c1`, the Potency result in [1], in experiment [2], in experiment [17], in [3], in experiment [18] and in experiment [6] was “inactive” each time. Besides, the Potency entry in [7], in experiment [8], in experiment [10], in experiment [11], in experiment [12] and in experiment [13] was “inactive” in each case. Moreover, the Potency entry in experiment [14], in [15], in experiment [19] and in [16] was “inactive” throughout.

For the origin of these results see PubChem BioAssay (Tox21).
